Measurements taken from PubChem BioAssay AID449746 (Sanford-Burnham Center for Chemical Genomics, 2010).
Among all 2,000 compounds or so, about 680 (34%) were called active. Rule as the data show it: active = inhibition mostly above about 28% (no sharp cut-off); inactive = mostly below about 22%. The list is a sample of the results.

assay: PMA/ionomycin-induced NF-kB reporter inhibitors, 697 retest, confirmation, B-cell NF-kB inhibitor project, cell-based, luminescence, single concentration (AID 449746); conditions: 697 B-cell NF-kB luciferase, 16 h, at 4 µM, active compounds read high

Row | SMILES | inhibition
1 | CCCCCCCCCCCCn1ccc(=N)cc1 | 50% (active)
